# Source: PubChem BioAssay (NCATS)
# Inconclusive results are not listed. Calls of active or inactive are those of the source. Unless noted, calls come from the whole dose curve.
# Assays:
# [1] = qHTS for Inhibitors of the Functional Ribonucleoprotein Complex (vRNP) of Lassa (LASV) Arenavirus: Viability assay - alamar blue signal for LASV Primary Screen (AID 1347083; calls by dose curve; tested in HEK293 reporter line; note: nearly all actives have a fitted effect of over 80% in size; note: potency is the fitted concentration of half-maximal effect)
# [2] = qHTS for Inhibitors of the Functional Ribonucleoprotein Complex (vRNP) of Lymphocytic Choriomeningitis Arenaviruses (LCMV): Viability assay - alamar blue signal for LCMV Primary Screen (AID 1347085; calls by dose curve; tested in HEK293 reporter line; note: nearly all actives have a fitted effect of over 80% in size; note: potency is the fitted concentration of half-maximal effect)
# [3] = target: Nucleoprotein (Lymphocytic choriomeningitis virus (strain Armstrong)) (UniProt P09992); assay: qHTS for Inhibitors of the Functional Ribonucleoprotein Complex (vRNP) of Lymphocytic Choriomeningitis Arenaviruses (LCMV): LCMV Primary Screen - GLuc reporter signal (AID 1347086); note: nearly all actives have a fitted effect of over 70% in size; note: potency is the fitted concentration of half-maximal effect; for activity change, negative = inhibition: % is set by controls: 0 for no effect and ±100 for the full control effect
# Sequence of Nucleoprotein (Lymphocytic choriomeningitis virus (strain Armstrong)) (P09992 whole entry, looked up): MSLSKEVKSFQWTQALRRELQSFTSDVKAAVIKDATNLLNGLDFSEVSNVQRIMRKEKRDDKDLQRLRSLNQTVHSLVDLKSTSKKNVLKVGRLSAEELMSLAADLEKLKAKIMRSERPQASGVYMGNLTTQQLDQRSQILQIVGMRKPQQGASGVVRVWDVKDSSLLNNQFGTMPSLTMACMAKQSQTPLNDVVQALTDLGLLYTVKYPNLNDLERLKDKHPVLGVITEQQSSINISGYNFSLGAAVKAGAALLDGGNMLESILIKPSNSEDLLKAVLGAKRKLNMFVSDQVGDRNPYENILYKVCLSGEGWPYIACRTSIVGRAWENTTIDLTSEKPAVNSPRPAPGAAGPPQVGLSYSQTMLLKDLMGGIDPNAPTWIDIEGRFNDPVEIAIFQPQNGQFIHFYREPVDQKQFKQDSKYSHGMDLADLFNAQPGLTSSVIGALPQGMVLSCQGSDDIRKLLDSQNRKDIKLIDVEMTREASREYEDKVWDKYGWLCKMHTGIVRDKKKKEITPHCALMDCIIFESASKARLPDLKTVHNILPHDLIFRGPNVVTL
# [4] = Confirmatory qHTS for VERO E6 Cytotoxicity Assay: Counterscreen for SARS-CoV-2 CPE Assay (AID 1508605); note: % is set by controls: 0 for no effect and ±100 for the full control effect; nearly all actives have a fitted effect of over 60% in size
# [5] = Cytotoxicity counterscreen for inhibitors of SARS-CoV-2 cell entry (AID 1645845); note: nearly all actives have a fitted effect of over 50% in size; note: potency is the fitted concentration of half-maximal effect
# Procedure, shortened: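 ATP-content luminescence (ATPLite 1step, 15 min RT) read after 48 h compound exposure of Expi293F cells stably expressing human ACE2; normalized to cells-only wells and media-only wells.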
# [6] = Primary qHTS to identify inhibitors of SARS-CoV-2 cell entry (AID 1645846); settings: activity change, negative = inhibition: at 57.1 µM (top of the series) unless noted; note: nearly all actives have a fitted effect of over 45% in size
# Procedure, shortened: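 Inhibition of spike-mediated entry was scored in human ACE2-transfected Expi293F cells. Particles were MLV-pseudotyped with Wuhan-Hu-1 S carrying a 19-aa C-terminal deletion; signal was luciferase after two days, scaled between spike PP and fusion-protein-free PP.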
SMILES,Potency [1],Potency [2],Potency [3],Potency [4],Potency [5],"activity change, negative = inhibition [6]"
NC(=O)c1cccc(-c2cc(Nc3ccc(OC(F)(F)F)cc3)ncn2)c1,inactive,inactive,inactive,inactive,22.4 µM (active),
Cc1ccc(S(=O)(=O)Nc2nc3ccccc3nc2Nc2ccc3nsnc3c2)cc1,1.06 µM (active),2.11 µM (active),1.33 µM (active),,inactive,-18.1% [at 27.1 µM]
C#C[C@]1(O)CC[C@H]2[C@H]3CCc4cc(OC)ccc4[C@H]3CC[C@@]21C,13.7 µM (active),24.3 µM (active),27.3 µM (active),,,
CNC(=O)c1ccccc1Nc1nc(Nc2ccc(N3CCOCC3)cc2OC)ncc1Cl,4.85 µM (active),2.73 µM (active),,,inactive,
C[C@@]1(C(=O)Nc2ccc(F)nc2)CCCN1c1nc(Nc2cc(C3CC3)[nH]n2)c2cccn2n1,6.11 µM (active),1.37 µM (active),,,inactive,
Cc1cc(C(C)Nc2ccccc2)c2nc(N3CCOCC3)cc(=O)n2c1 (configuration not stated),1.93 µM (active),0.544 µM (active),,,inactive,
